Laboratory results: paper PMC7862700, “An all-to-all approach to the identification of sequence-specific readers for epigenetic DNA modifications on cytosine”

Columns and labels:
Test in all cases: DAPPL (digital affinity profiling via proximity ligation, sequencing); 10 mM Tris-HCl pH 7.5, 50 mM NaCl, 1 mM DTT, 4% glycerol, room temperature, 30 min; GST-TFs on glutathione beads, 16-mer random dsDNA library, 0.1% formaldehyde crosslink after washing; high values mean tight binding
Settings in all cases: protein: recombinant; tags: N-terminal GST; dsDNA, one strand shown
ERF = target: T1, ERF (Homo sapiens, UniProt P50548 1-548)
T1 sequence: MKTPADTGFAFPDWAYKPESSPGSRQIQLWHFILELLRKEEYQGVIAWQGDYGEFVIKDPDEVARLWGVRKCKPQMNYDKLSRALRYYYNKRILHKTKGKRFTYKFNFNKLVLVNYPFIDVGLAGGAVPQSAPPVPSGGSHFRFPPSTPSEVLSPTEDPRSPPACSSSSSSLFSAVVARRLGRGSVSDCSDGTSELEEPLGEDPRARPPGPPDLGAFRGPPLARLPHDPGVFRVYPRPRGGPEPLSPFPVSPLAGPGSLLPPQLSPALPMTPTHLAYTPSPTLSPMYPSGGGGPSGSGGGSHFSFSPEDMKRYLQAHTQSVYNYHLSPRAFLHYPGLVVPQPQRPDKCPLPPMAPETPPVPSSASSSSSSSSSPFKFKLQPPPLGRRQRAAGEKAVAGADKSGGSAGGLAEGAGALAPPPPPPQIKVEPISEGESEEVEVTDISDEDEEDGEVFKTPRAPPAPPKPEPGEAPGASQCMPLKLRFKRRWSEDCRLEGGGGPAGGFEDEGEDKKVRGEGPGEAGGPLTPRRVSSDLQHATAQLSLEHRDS
How it was run: (§1)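 After expression in yeast as GST fusions, human transcription factors were bound to glutathione beads, DNA-barcoded and mixed with a tag-only sample. The pools were incubated with 200 nmole of a 16-mer random double-stranded DNA library in Tris/NaCl/DTT/glycerol buffer (30 min, room temperature), washed and crosslinked with 0.1% formaldehyde. Proximity ligation with BsaI/T4 ligase ran for 1 h at 37 °C, before PCR amplification and sequencing on an Illumina NextSeq500. Binding signal is a hexamer's read frequency for a factor divided by its frequency for the tag-only sample.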

ETV3L = target: T2, ETV3L (Homo sapiens, UniProt Q6ZN32 1-361)
T2 sequence: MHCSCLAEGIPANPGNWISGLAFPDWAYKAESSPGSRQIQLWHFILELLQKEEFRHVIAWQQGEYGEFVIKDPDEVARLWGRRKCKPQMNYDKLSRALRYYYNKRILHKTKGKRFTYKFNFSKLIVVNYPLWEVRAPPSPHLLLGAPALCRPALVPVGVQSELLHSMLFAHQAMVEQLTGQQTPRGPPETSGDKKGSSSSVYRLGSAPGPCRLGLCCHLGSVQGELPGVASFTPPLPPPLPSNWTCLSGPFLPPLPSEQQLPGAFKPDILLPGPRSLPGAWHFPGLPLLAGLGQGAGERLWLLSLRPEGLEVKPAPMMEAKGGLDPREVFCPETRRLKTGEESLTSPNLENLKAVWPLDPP
How it was run: as §1

ETS2 = target: T3, ETS2 (Homo sapiens, UniProt P15036 1-469)
T3 sequence: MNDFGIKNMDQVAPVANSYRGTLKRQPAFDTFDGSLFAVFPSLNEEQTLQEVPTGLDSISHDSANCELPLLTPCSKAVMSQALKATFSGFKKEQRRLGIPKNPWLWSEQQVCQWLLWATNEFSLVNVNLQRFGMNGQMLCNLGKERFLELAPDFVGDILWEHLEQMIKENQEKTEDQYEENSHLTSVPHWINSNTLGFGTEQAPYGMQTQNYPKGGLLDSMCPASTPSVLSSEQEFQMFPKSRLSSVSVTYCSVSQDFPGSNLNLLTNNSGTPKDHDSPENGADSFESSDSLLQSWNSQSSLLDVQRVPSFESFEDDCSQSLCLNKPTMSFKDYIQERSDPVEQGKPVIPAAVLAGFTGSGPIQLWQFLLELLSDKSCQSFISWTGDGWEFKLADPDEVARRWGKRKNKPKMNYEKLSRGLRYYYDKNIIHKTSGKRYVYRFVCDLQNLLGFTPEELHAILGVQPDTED
How it was run: as §1

SPDEF = target: T4, SPDEF (Homo sapiens, UniProt O95238 1-335)
T4 sequence: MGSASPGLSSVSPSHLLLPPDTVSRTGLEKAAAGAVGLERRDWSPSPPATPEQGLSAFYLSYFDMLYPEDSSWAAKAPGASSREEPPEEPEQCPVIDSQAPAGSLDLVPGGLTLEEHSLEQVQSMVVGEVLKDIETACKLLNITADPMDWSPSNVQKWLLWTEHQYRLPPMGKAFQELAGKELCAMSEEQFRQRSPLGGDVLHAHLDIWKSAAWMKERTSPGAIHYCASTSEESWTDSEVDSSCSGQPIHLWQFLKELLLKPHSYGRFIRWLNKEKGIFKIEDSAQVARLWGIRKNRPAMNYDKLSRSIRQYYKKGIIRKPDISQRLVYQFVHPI
How it was run: as §1

ETV7 = target: T5, ETV7 (Homo sapiens, UniProt Q9Y603 1-341)
T5 sequence: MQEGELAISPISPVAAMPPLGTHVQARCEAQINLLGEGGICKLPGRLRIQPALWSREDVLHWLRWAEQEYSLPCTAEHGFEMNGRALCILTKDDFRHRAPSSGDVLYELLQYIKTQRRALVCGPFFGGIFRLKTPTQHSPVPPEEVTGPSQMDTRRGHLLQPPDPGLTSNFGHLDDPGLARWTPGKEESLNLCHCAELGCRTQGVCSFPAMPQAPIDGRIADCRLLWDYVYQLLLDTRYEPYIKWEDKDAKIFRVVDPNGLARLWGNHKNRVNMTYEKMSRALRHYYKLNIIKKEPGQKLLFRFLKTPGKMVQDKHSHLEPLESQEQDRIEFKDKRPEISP
How it was run: as §1

ELF5 = target: T6, ELF5 (Homo sapiens, UniProt Q9UKW6-2 1-255)
T6 sequence: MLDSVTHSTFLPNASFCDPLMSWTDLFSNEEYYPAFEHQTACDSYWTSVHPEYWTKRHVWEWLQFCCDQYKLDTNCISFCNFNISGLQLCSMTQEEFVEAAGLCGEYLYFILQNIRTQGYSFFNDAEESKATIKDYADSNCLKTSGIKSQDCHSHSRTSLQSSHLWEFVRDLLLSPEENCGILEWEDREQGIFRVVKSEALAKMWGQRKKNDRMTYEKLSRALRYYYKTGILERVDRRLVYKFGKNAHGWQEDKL
How it was run: as §1

ETV3 = target: T7, ETV3 (Homo sapiens, UniProt P41162-2 1-143)
T7 sequence: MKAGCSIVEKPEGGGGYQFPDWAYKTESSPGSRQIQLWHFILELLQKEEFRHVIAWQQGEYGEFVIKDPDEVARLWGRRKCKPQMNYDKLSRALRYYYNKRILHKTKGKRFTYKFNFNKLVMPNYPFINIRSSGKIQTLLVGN
How it was run: as §1

ETV6 = ETV6 (Homo sapiens, UniProt P41212 1-452)
Chain of ETV6 (P41212 whole entry): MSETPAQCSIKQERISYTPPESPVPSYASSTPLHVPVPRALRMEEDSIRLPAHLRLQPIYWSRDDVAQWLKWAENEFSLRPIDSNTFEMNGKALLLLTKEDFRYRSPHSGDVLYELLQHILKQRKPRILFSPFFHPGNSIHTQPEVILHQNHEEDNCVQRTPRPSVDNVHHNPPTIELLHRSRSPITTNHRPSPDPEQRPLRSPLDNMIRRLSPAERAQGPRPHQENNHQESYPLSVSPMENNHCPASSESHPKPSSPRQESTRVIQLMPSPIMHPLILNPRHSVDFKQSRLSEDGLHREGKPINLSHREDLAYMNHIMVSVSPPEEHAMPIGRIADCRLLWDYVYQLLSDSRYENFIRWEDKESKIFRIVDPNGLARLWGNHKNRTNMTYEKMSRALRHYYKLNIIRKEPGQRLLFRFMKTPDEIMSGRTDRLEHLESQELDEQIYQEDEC
How it was run: as §1

Row | Sequence | binding signal (ERF) | binding signal (ETV3L) | binding signal (ETS2) | binding signal (SPDEF) | binding signal (ETV7) | binding signal (ELF5) | binding signal (ETV3) | binding signal (ETV6)
1 | GCACTA | 1.19 fold enrichment (6-mer frequency, TF over GST control) | 1.23 fold enrichment (6-mer frequency, TF over GST control) | 1.21 fold enrichment (6-mer frequency, TF over GST control) | 1.16 fold enrichment (6-mer frequency, TF over GST control) | 1.2 fold enrichment (6-mer frequency, TF over GST control) | 1.1 fold enrichment (6-mer frequency, TF over GST control) | 1.22 fold enrichment (6-mer frequency, TF over GST control) | 1.09 fold enrichment (6-mer frequency, TF over GST control)
2 | CCGAAC | 1.23 fold enrichment (6-mer frequency, TF over GST control) | 1.27 fold enrichment (6-mer frequency, TF over GST control) | 1.26 fold enrichment (6-mer frequency, TF over GST control) | 1.28 fold enrichment (6-mer frequency, TF over GST control) | 1.14 fold enrichment (6-mer frequency, TF over GST control) | 1.21 fold enrichment (6-mer frequency, TF over GST control) | 1.18 fold enrichment (6-mer frequency, TF over GST control) | 1.28 fold enrichment (6-mer frequency, TF over GST control)
3 | CTGGAT | 1.43 fold enrichment (6-mer frequency, TF over GST control) | 1.5 fold enrichment (6-mer frequency, TF over GST control) | 1.4 fold enrichment (6-mer frequency, TF over GST control) | 1.42 fold enrichment (6-mer frequency, TF over GST control) | 1.22 fold enrichment (6-mer frequency, TF over GST control) | 1.3 fold enrichment (6-mer frequency, TF over GST control) | 1.37 fold enrichment (6-mer frequency, TF over GST control) | 1.21 fold enrichment (6-mer frequency, TF over GST control)
4 | ATTTAG | 1.22 fold enrichment (6-mer frequency, TF over GST control) | 1.15 fold enrichment (6-mer frequency, TF over GST control) | 1.07 fold enrichment (6-mer frequency, TF over GST control) | 1.13 fold enrichment (6-mer frequency, TF over GST control) | 1.07 fold enrichment (6-mer frequency, TF over GST control) | 1.04 fold enrichment (6-mer frequency, TF over GST control) | 1.12 fold enrichment (6-mer frequency, TF over GST control) | 1.21 fold enrichment (6-mer frequency, TF over GST control)
5 | AATCTG | 1.41 fold enrichment (6-mer frequency, TF over GST control) | 1.39 fold enrichment (6-mer frequency, TF over GST control) | 1.52 fold enrichment (6-mer frequency, TF over GST control) | 1.37 fold enrichment (6-mer frequency, TF over GST control) | 1.46 fold enrichment (6-mer frequency, TF over GST control) | 1.37 fold enrichment (6-mer frequency, TF over GST control) | 1.43 fold enrichment (6-mer frequency, TF over GST control) | 1.4 fold enrichment (6-mer frequency, TF over GST control)
6 | TAATTC | 1.29 fold enrichment (6-mer frequency, TF over GST control) | 1.38 fold enrichment (6-mer frequency, TF over GST control) | 1.48 fold enrichment (6-mer frequency, TF over GST control) | 1.37 fold enrichment (6-mer frequency, TF over GST control) | 1.38 fold enrichment (6-mer frequency, TF over GST control) | 1.41 fold enrichment (6-mer frequency, TF over GST control) | 1.51 fold enrichment (6-mer frequency, TF over GST control) | 1.53 fold enrichment (6-mer frequency, TF over GST control)
7 | TTTCAG | 1.38 fold enrichment (6-mer frequency, TF over GST control) | 1.31 fold enrichment (6-mer frequency, TF over GST control) | 1.27 fold enrichment (6-mer frequency, TF over GST control) | 1.37 fold enrichment (6-mer frequency, TF over GST control) | 1.13 fold enrichment (6-mer frequency, TF over GST control) | 1.28 fold enrichment (6-mer frequency, TF over GST control) | 1.27 fold enrichment (6-mer frequency, TF over GST control) | 1.31 fold enrichment (6-mer frequency, TF over GST control)
